Gli-Sufu block = blocks Gli-Sufu signaling in a luciferase reporter. Sufu-KO-LIGHT fibroblasts, Gli luciferase reporter luminescence. inhibition, % at 5 µM. 0.74% of 340,000 active;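 active = inhibition above about 55%, limit read from the data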
COUP-TFII inh = inhibitors of human COUP-TFII (NR2F2); AID 686940; P24468; HEK293T NGFI-A luciferase reporter, luminescence; 0.7% of 370,000 active; inhibition, % at 8.6 µM;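 active = inhibition above a per-plate cutoff, mean inhibition of test wells between control levels plus 3 SD, cut at about 38% in these data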;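 note: cells cotransfected with COUP-TFII expression vector driving the NGFI-A reporter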
Target sequence (P24468 whole entry, looked up): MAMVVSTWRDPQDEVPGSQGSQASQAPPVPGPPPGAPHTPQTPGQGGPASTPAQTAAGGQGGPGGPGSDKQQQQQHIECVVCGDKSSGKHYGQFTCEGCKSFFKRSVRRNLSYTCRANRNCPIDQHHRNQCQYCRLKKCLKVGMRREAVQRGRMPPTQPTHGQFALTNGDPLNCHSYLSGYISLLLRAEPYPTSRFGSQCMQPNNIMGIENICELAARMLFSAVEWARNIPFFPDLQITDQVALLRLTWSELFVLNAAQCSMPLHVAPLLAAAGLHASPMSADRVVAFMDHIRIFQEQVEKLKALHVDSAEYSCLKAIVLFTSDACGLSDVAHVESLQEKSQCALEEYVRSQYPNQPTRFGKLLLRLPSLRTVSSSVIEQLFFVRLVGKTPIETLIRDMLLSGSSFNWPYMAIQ
aDG glyco up = alpha-DG glycosylation activation; 0.22% of 360,000 active; activation, % at 10 µM; AID 624168; Pro5-aDG cells, alpha-DG glycosylation AlphaScreen (IIH6); 0% Pro5, 100% B10-LARGE cell signal;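 active = activation of at least 8% versus controls, or a plate z-score of at least 8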;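 note: Pro5 are CHO cells carrying HIG-tagged alpha-DG that lacks glycosylation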
GalR3 antag = blocks the human galanin receptor 3 | inhibition, % at 3 µM | O60755 | 0.44% of 360,000 active | HEK293 GalR3-CNG cAMP membrane potential fluorescence; galR3 body fused to GalR1 C-terminus;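 active = inhibition above the screen-wide average plus 3 SD, cut at about 13% in these data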;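 note: forskolin and galanin both at EC90 stimulate the cells; cAMP rise reported by CNG channel membrane potential dye signal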
Env fusion inh = blocks HIV Env-driven cell-cell fusion; HeLa-JRFL Env/CEM21 cell fusion, luciferase; inhibition, % at 12.3 µM; 1.1% of 360,000 active;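 active = mean replicate inhibition score of at least 50 and every replicate individually at or above 50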
Each line names hits and unclear results; the compound was inactive in the other large screens; [ ] = another dose, or the depositor's remark. Shown are actives, neighbours in structure and some others; about 2.1% of the full set was active somewhere.

CCN(Cc1ccccc1)C(c1ccccn1)c1nnnn1C1CCCCC1 (stereo not given)	none (no result: Env fusion inh)
CCN(Cc1ccccc1)C(c1cccs1)c1nnnn1C1CCCCC1 (stereo not given)	Env fusion inh 96
C[C@H]1CN([C@@H](C)CO)S(=O)(=O)c2ccc(C#CC3CCCC3)cc2O[C@H]1CN(C)C(=O)Cc1ccccc1	none (no result: Gli-Sufu block, COUP-TFII inh, aDG glyco up, GalR3 antag)
O=C(CN(Cc1ccccc1)S(=O)(=O)c1cccc(C(F)(F)F)c1)NC1CCCCC1	Env fusion inh 63
COc1cc(C)nc(NCc2ccccc2)n1	none
CCOC(=O)N1CCN(S(=O)(=O)c2ccc(C(=O)Nc3sc4c(c3C(N)=O)CC(C)(C)NC4(C)C)cc2)CC1	none
COc1ccc(Cl)cc1S(=O)(=O)N1CCN=C1C	Env fusion inh 34 (no result: GalR3 antag)
CCCOc1ccc(/C=C/C(=O)Nc2ccc([N+](=O)[O-])cc2)cc1	Env fusion inh 68
COc1ccc(C2N(S(=O)(=O)c3ccc(C)cc3)CCN2S(=O)(=O)c2ccc(C)cc2)cc1	Env fusion inh 105
Cc1ccc(S(=O)(=O)c2nc(S(C)(=O)=O)sc2N2CCOCC2)cc1	none
Cc1cccc(NC(=O)C2CCN(S(=O)(=O)c3ccc4c(c3)OCCCO4)CC2)n1	Env fusion inh 83
C[C@H](CO)N1C[C@H](C)[C@@H](CN(C)C(=O)Nc2ccc(C(F)(F)F)cc2)OCCCC[C@H](C)Oc2ccc(NS(=O)(=O)c3ccc(F)cc3)cc2C1=O	Env fusion inh 70[16.7 µM] (no result: Gli-Sufu block, COUP-TFII inh, aDG glyco up, GalR3 antag)
CCC(=O)Nc1ccc2c(c1)C(=O)N(C)[C@H]1CC[C@H](CC(=O)NC3CCCC3)O[C@H]1CO2	Env fusion inh 57[16.7 µM] (no result: Gli-Sufu block, COUP-TFII inh, aDG glyco up, GalR3 antag)
CC1(C)Cc2c(sc(NC(=O)c3ccc(S(=O)(=O)N4CCCCCC4)cc3)c2C#N)C(C)(C)N1	Env fusion inh 63
C[C@H]1CN([C@@H](C)CO)C(=O)c2cc(C#CC(C)(C)O)cnc2O[C@@H]1CN(C)Cc1ccccn1	none (no result: Gli-Sufu block, COUP-TFII inh, aDG glyco up, GalR3 antag)
Cc1noc(C)c1S(=O)(=O)N(C)C[C@H]1OCCCC[C@@H](C)Oc2ccc(NS(C)(=O)=O)cc2C(=O)N([C@@H](C)CO)C[C@@H]1C	none (no result: Gli-Sufu block, COUP-TFII inh, aDG glyco up, GalR3 antag)
CC(=O)C1=C(C)NC(SCC(=O)c2cc(Cl)ccc2Cl)=C(C#N)C1c1ccco1 (stereo not given)	Gli-Sufu block 69 (no result: Env fusion inh)
CCNC1CCC(Nc2ccnc3cc(Cl)ccc23)CC1 (stereo not given)	Env fusion inh 74
O=C(COc1ccc2c3c(c(=O)oc2c1)CCCC3)NCCN1CCOCC1	none (no result: COUP-TFII inh, GalR3 antag, Env fusion inh)
COc1ccccc1N1CCN(C(=O)c2cc3c(=O)n(C)c4ccccc4c3n2C)CC1	none
C[C@H]1CN([C@@H](C)CO)C(=O)c2cccc(NC(=O)C3CC3)c2O[C@@H]1CN(C)Cc1ccc(C(=O)O)cc1	none (no result: Gli-Sufu block, COUP-TFII inh, aDG glyco up, GalR3 antag)
CCOC(=O)c1oc2cccc(O)c2c1CN(Cc1ccccc1)C(C)=O	Env fusion inh 60
COc1ccc(-c2cnc3c(NC=O)cc(-c4ccccc4OC)cn23)cc1OC	GalR3 antag 34 (no result: Gli-Sufu block)
COc1ccc(S(=O)(=O)N[C@@H]2CC[C@@H](CC(=O)NCc3ccccc3F)O[C@H]2CO)cc1	none (no result: Gli-Sufu block, COUP-TFII inh, aDG glyco up, GalR3 antag)
CC1=C(C(=O)NC(C)C)C2(CCC(C)CC2)OC1=O (stereo not given)	Env fusion inh 61 (no result: GalR3 antag)
C[C@H](O)C#Cc1ccc2c(c1)O[C@H](CN(C)C(=O)CC1CC1)[C@H](C)CN([C@@H](C)CO)S2(=O)=O	none (no result: Gli-Sufu block, COUP-TFII inh, aDG glyco up, GalR3 antag)
c1cncc(C(c2nnnn2C2CCCC2)N2CCCC2)c1 (stereo not given)	none
N#CC1=C(N)Oc2c(ccc3ccccc23)C1c1cccs1 (stereo not given)	none (no result: COUP-TFII inh, aDG glyco up, GalR3 antag, Env fusion inh)
O=C1Cc2c([nH]c3ccc([N+](=O)[O-])cc23)-c2ccccc2N1	COUP-TFII inh 38, Env fusion inh 96
Cc1cccc(OCC(=O)N/N=C/c2cccn2C)c1	Env fusion inh 62

Assay outcomes (PubChem)
